# Records with an inconclusive call do not appear. A number with no mark means an inactive call. Calls of active or inactive are those of the source. The call rests on the fitted dose curve; in most records, active means well fitted cell-killing curve with a large enough effect; inconclusive means small, poorly fitted or top-dose-only effect; inactive means flat fitted curve, though single readings scatter.
# Test: Cell Viability - LYMP2-006 (AID 978); further: nearly all actives have a fitted effect of over 60% in size
# Conditions: LYMP2-006 lymphoblastoid cell viability, qHTS; series mostly up to 92.2 µM; activity change, negative = cytotoxicity: at the top concentration
# Description: NIH Chemical Genomics Center [NCGC]
# NIH Molecular Libraries Screening Centers Network [MLSCN]
# National Institutes of Environmental Health Sciences [NIEHS]
# National Toxicology Program [NTP]
# We have developed a 1536-well cell-based assay for quantitative high throughput screening (qHTS) against a number of cell lines to determine in vitro cytotoxicity of small molecules. This particular assay uses a human lymphoblastoid cell line (LYMP2-006) purchased from Coriell Institute for Medical Research.
# NCGC Assay Protocol Summary:
# The CellTiter-Glo luminescent cell viability assay (Promega) is a homogeneous method to measure the number of viable cells in culture. The end point readout of this assay is based on quantitation of intracellular ATP, an indicator of metabolic activity, using the luciferase reaction. Luciferase catalyzes the oxidation of beetle Luciferin to oxyluciferin and light in the presence of ATP. The luminescent signal is proportional to amount of ATP present.
# Using the CellTiter-Glo luminescent cell viability assay, the amount of cellular ATP was measured in the lymphoblastoid cell line with complete culture medium following compound treatment for 24 hours. The assay was performed in opaque white Kalypsys 1536-well plates. In the screen, tetraoctylammonium bromide was used as positive control. Library compounds were measured for their ability to cause acute toxicity in the cell line, as reflected by a decrease in intracellular ATP levels, in a concentration-dependent manner. […] AC50 values were determined from concentration-response data modeled with the standard Hill equation.
# qHTS protocol for CellTiter Glo lymphoblastoid cellular assay
# [Step] [Parameter] [Value] [Description]
# 1. Reagent; 5 uL; 2500 lymphoblastoid cells/well
# 2. Time; 5 hr; 37 C incubation
# 4. Controls; 23 nL; Tetraoctylammonium bromide 6.4pM to 92 uM
# 5. Time; 24 hr; 37 C incubation
# 6. Reagent; 5 uL; CellTiter Glo reagent
# 7. Time; 30 min; Room Temperature
# 8. Detection; Luminescence; Viewlux plate reader
# Keywords: cell viability, cytotoxicity, lymphoblastoid cell line, luminescence, NTPHTS, NTPHTS_NCGC, NIEHS, DSSTox, MLSMR, MLSCN, NIH Roadmap, qHTS, NCGC
# On the % scale 0 is the no-effect control and ±100 the full control effect; potency means the concentration at half of the fitted maximal effect.
Structure (SMILES),"activity change, negative = cytotoxicity",Potency
IC(I)I,1.16%,–
CCCCC/C=C\C/C=C\CCCCCCCC(=O)O,-19.2%,–
CCCCCCCC(=O)O,–,inactive
CCOC(C)=O,-3.15%,–
Cc1ccccc1,–,inactive
CC(O)CO (stereo not given),–,inactive
O=C(O)CCC(=O)C(=O)O,-2.69%,–
CC(C)=O,-13.8%,–
CC1=C(/C=C/C(C)=C/C=C/C(C)=C/CO)C(C)(C)CCC1,-22.8%,–
CCCCCCCC/C=C\CCCCCCCC(=O)O,-1.11%,–
O=S(=O)(O)O,–,inactive
CCOc1ccc2c(c1)C(C)=CC(C)(C)N2,-4.59%,–
CC1=C2[C@@H]([C@H](C)CC[C@H]2/C=C(\C)C(=O)O)[C@H](O)C1,2.2%,–
Nc1ccn([C@H]2CS[C@@H](CO)O2)c(=O)n1,-2.16%,–
O=CCCCC=O,–,25.1 µM (active)

# Source: PubChem BioAssay (NCATS)
